Experimental data: the supplement of paper PMC9135407
Values joined by “and” are separate entries in the source; they are usually repeats but may differ in a detail not shown here. Identical values can stand only once. Counter-ions that a name gives are not always drawn. Screen size: about 5,800 compounds; about 620 (11%) showed activity. Many of the other results were omitted from the sample, so actives are more common in it than they were. Values without a mark were called inactive.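 How the source made its calls: active = score above a cut-off or among the top three wells of a plate; in these data no inactive exceeds 0.85.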

System: primary human hepatic stellate cells (donor 1)
Test: scaled lipid accumulation score (0 = DMSO-like, 1 = nortriptyline-like); higher = stronger HSC inactivation (lipid re-accumulation), active = hit call of the paper
Conditions: 48 h
Procedure: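 Primary lipid accumulation screen in primary human hepatic stellate cell myofibroblasts (donor 1, passage 8) in 384-well plates. 100 nL of library compound was pin-transferred into 30 µL medium in duplicate, and cells were treated for 48 h. The 'Scaled' score combines distance from plate baseline, toxicity and reproducibility penalties, and is normalised to nortriptyline (positive) and DMSO (negative) controls on each plate. A hit is defined as scaled >0.85 or among the top 3 wells per plate.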

[1] = library stock concentration: 1 mM
[2] = library stock concentration: 10 mM
[3] = library stock concentration: 80 uM
[4] = library stock concentration: 400 uM
[5] = library stock concentration: 2 mM
[6] = library stock concentration: 3.33 mM

COc1ccc2c(c1)c(CC(=O)Nc1cccnc1)c(C)n2C(=O)c1ccc(Cl)cc1 [N-(3-pyridyl)-Indomethacin amide]
scaled lipid accumulation score [1]: 0.198

CCCc1ccc(C(=O)Oc2ccc(C#N)cc2)cc1
scaled lipid accumulation score [2]: 0.011

CN(C)C(=O)CCSC(SCCC(=O)O)c1cccc(/C=C/c2ccc3ccc(Cl)cc3n2)c1 (stereo unspecified) [MK 571 (sodium salt)]
scaled lipid accumulation score [1]: ≤ 0

CCOc1cc2ncc(C#N)c(Nc3ccc(F)c(Cl)c3)c2cc1NC(=O)/C=C/CN(C)C
scaled lipid accumulation score [3]: 0.071 | scaled lipid accumulation score [4]: ≤ -0.009 | scaled lipid accumulation score [5]: 0.269

CCOc1cc2ncc(C#N)c(Nc3ccc(F)c(Cl)c3)c2cc1NC(=O)C=CCN(C)C [Pelitinib (EKB-569)]
scaled lipid accumulation score [6]: 1.01 (active)

CCOc1cc(C(=O)Nc2ccc(Cl)c(-c3nc4ccccc4[nH]3)c2)cc(OCC)c1OCC
scaled lipid accumulation score [2]: 0.438

CCOc1cc2ncc(C#N)c(Nc3ccc(F)c(Cl)c3)c2cc1NC(=O)C=CCN(C)C
scaled lipid accumulation score [2]: 1.13 (active)

CCOc1cc2ncc(C#N)c(Nc3ccc(F)c(Cl)c3)c2cc1NC(=O)/C=C/CN(C)C [Pelitinib (EKB-569)]
scaled lipid accumulation score [2]: 0.498

CCOc1cc2ncc(C#N)c(Nc3ccc(OCc4ccccn4)c(Cl)c3)c2cc1NC(=O)/C=C/CN(C)C
scaled lipid accumulation score [3]: ≤ 0 | scaled lipid accumulation score [4]: ≤ 0 | scaled lipid accumulation score [5]: 0.107 | scaled lipid accumulation score [2]: 0.02

CCCCCC(=O)/C=C/[C@H]1[C@H](O)CC(=O)[C@@H]1CCCCCCC(=O)O [15-keto Prostaglandin E1]
scaled lipid accumulation score [1]: ≤ 0

O=C(Nc1ccc([N+](=O)[O-])cc1O)Nc1ccccc1Br
scaled lipid accumulation score [1]: ≤ 0 | scaled lipid accumulation score [2]: 0.317

O[C@@H](COc1cccc2ncccc12)CN1CCN(C2c3ccccc3[C@@H]3[C@H](c4ccccc42)C3(F)F)CC1 (stereo partly specified)
scaled lipid accumulation score [6]: 0.206 | scaled lipid accumulation score [2]: 0.837

CCC(C)N(C)C(=O)c1cc2ccccc2c(-c2ccccc2Cl)n1 (stereo unspecified)
scaled lipid accumulation score [2]: 0.007 and ≤ 0

CC(C)(F)C[C@H](N[C@@H](c1ccc(-c2ccc(S(C)(=O)=O)cc2)cc1)C(F)(F)F)C(=O)NC1(C#N)CC1 [Odanacatib (MK-0822)]
scaled lipid accumulation score [6]: ≤ 0 | scaled lipid accumulation score [2]: ≤ 0

CC(C)CCOc1ccc(N)cc1 [CP 24,879 (hydrochloride)]
scaled lipid accumulation score [1]: ≤ 0

CN(C)CCOc1ccc(-c2nc(-c3ccncc3)c(-c3ccc4c(c3)CCC4=NO)[nH]2)cc1
scaled lipid accumulation score [6]: 1.06 (active)

OCCn1cc(-c2ccc3c(c2)CC/C3=N\O)c(-c2ccncc2)n1
scaled lipid accumulation score [3]: 0.006 | scaled lipid accumulation score [4]: 0.086 | scaled lipid accumulation score [5]: ≤ -0.009 | scaled lipid accumulation score [6]: 0.041 | scaled lipid accumulation score [2]: ≤ 0 and ≤ -0.009

CN(C)CCOc1ccc(-c2nc(-c3ccncc3)c(-c3ccc4c(c3)CC/C4=N\O)[nH]2)cc1
scaled lipid accumulation score [3]: 0.074 | scaled lipid accumulation score [4]: 0.325 and 0.619 | scaled lipid accumulation score [5]: 0.7 and 0.684 | scaled lipid accumulation score [2]: 0.476 and 0.423 and 0.307

CCCCCC(O)CCC1C(O)CC(=O)C1CCCCCCC(=O)O (stereo unspecified) [13,14-dihydro Prostaglandin E1]
scaled lipid accumulation score [1]: ≤ 0

CCCCCC(O)CCC1C(O)CC(=O)C1CCCCCCC(=O)O [13,14-dihydro-15(R)-Prostaglandin E1]
scaled lipid accumulation score [1]: ≤ 0

COc1ccc(-c2nc(-c3ccc(-c4cccc(Cl)c4)o3)[nH]c2-c2ccc(OC)cc2)cc1 [Neurodazine]
scaled lipid accumulation score [1]: 0.352 | scaled lipid accumulation score [2]: 0.113

CC(=O)OC1CC2CCC1(C)C2(C)C (stereo unspecified)
scaled lipid accumulation score [2]: ≤ 0

Cc1cc(C=C2C(=O)C=CC2=O)cc(C)c1O [listing 1 of 2 here]
scaled lipid accumulation score [3]: ≤ -0.001 | scaled lipid accumulation score [4]: ≤ -0.001 | scaled lipid accumulation score [5]: 0.593 | scaled lipid accumulation score [6]: 0.464

Cc1cc(C=C2C(=O)C=CC2=O)cc(C)c1O [listing 2 of 2 here]
scaled lipid accumulation score [2]: 0.924 (active)

CCCCCCCCCCCCCCCCOCC(COP(=O)(O)OCC[N+](C)(C)C)OCC (stereo unspecified) [2-O-ethyl PAF C-16]
scaled lipid accumulation score [1]: ≤ 0

CC(=O)NC(C(=O)O)c1ccccc1 (stereo unspecified)
scaled lipid accumulation score [2]: ≤ 0

CC(C)C(=O)Nc1ncc(-c2cc(C(F)F)nn2-c2c(Cl)cccc2Cl)s1
scaled lipid accumulation score [2]: 1.1 (active)
